The values below come from the supplement of paper PMC12669797.

In one assay the test system is ES2. The experiment in a line: cell viability relative to DMSO control (MTS) (fraction of DMSO control); higher = more viable cells / less growth inhibition. To be noted: 10 µM; 48 h. Put shortly:
(§1)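 A 367-compound […] library was tested at a final concentration of 10 µM on TOV-21G and ES2 clear cell carcinoma cells (5000 cells per well, 96-well plates, pre-grown 24 h), with control wells receiving vehicle only. Following 48 h of exposure, CellTiter 96 AQueous One Solution was used as the manufacturer directs. This MTS assay gives cell viability as a fraction of the vehicle control.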

The next assay deals with TOV-21G. The assay is described as above. The settings on record: 10 µM; 48 h. Put shortly:
as §1

“And” between values parts separate entries of the source, which are not always exact repeats. Identical values can stand only once. Counter-ions that a name gives are not always drawn. ± gives the standard deviation of the averaged measurements.

Turning to `CCCS(=O)(=O)Nc1ccc(F)c(C(=O)c2c[nH]c3ncc(-c4ccc(Cl)cc4)cc23)c1F` [Vemurafenib], the cell viability with ES2 amounted to 0.651; in the assay with TOV-21G, 0.881.
Turning to `OC[C@H]1NC[C@H](O)[C@@H](O)[C@@H]1O` [Deoxynojirimycin], the cell viability was determined as 1.02 in the assay with ES2 and 1.19 in the assay on TOV-21G.
Regarding `COc1ccc([C@@H]2Sc3ccccc3N(CCN(C)C)C(=O)[C@@H]2OC(C)=O)cc1` [Diltiazem], the cell viability with ES2 stood at 0.858; with TOV-21G, 1.04.
The like results for `O=C(NCc1ccccc1)c1csc(Nc2ccncn2)n1` [Thiazovivin] were, in that order, 0.941 and 1.04.
Turning to `O=C(O)c1cc(NCc2cc(O)ccc2O)ccc1O` [Lavendustin C], the values for the cell viability in the assay with ES2 and in the assay on TOV-21G were 1.36 and 1.17, respectively.
The like results for `Oc1nc(-c2ccc(C(F)(F)F)cc2)nc2c1CSCC2` were, in that order, 0.961 and 1.1.
In the case of `COc1ccc(C2=N[C@@H](c3ccc(Cl)cc3)[C@@H](c3ccc(Cl)cc3)N2C(=O)N2CCNC(=O)C2)c(OC(C)C)c1` [Nutlin-3], the cell viability came to 0.825 in the assay with ES2 and 0.413 in the assay with TOV-21G.
The corresponding values for `C[C@]1(O)C[C@@H](c2nc(-c3ccc4ccc(-c5ccccc5)nc4c3)c3c(N)nccn32)C1` are 0.62 and 0.875.
The corresponding values for `O=S(=O)(c1cccc2cnccc12)N1CCCNCC1` are 0.979 and 1.04.
The corresponding values for `C[S+]([O-])c1ccc(-c2nc(-c3ccc(F)cc3)c(-c3ccncc3)[nH]2)cc1` (stereo not given) are 0.916 and 0.908.
Turning to `NC(=O)Nc1sc(-c2ccccc2)cc1C(N)=O` [IKK-2 inhibitor VI], the cell viability was found to be 0.555 with ES2 and 0.476 with TOV-21G.
The like results for `Nc1nc(Nc2ccc(S(N)(=O)=O)cc2)nn1C(=S)Nc1c(F)cccc1F` [Cdk1/2 inhibitor III] were, in that order, 0.687 and 0.665.
In the case of `COc1cc(Nc2ncc3c(n2)-c2ccc(Cl)cc2C(c2c(F)cccc2OC)=NC3)ccc1C(=O)O`, the cell viability in the assay on ES2 is 0.769; in the assay on TOV-21G it was 0.619.
The corresponding values for `CN(C)CCCCC(=O)Nc1ccc(NC(=S)NC(=O)c2ccc(C(C)(C)C)cc2)cc1` [Tenovin-6] are 0.406 and 0.274.
The corresponding values for `CCCCCCCCCCCCCCOc1ccc(C(=O)O)o1` are 1.21 and 0.947.
The corresponding values for `CN(C)CC[C@H](CSc1ccccc1)Nc1ccc(S(=O)(=O)NC(=O)c2ccc(N3CCN(Cc4ccccc4-c4ccc(Cl)cc4)CC3)cc2)cc1[N+](=O)[O-]` are 0.713 and 0.358.
For the compound `CC/C(=C(\c1ccccc1)c1ccc(OCCN(C)C)cc1)c1ccccc1` [Tamoxifen, citrate], the cell viability came to 1.34 in the assay on ES2 and 0.868 in the assay on TOV-21G.
The corresponding values for `O=CN1CCN(c2ccc(/C=C3\C(=O)Nc4ccccc43)cc2)CC1` are 1.13 and 1.2.
`NC(=O)c1ccc(-c2nc(-c3ccccn3)c(-c3ccc4c(c3)OCO4)[nH]2)cc1`: the cell viability in the assay with ES2 is 1.08 and 1.11; with TOV-21G, 0.993 and 1.03.
As for `O=C(O)c1ccccc1Nc1ccccc1` [N-phenylanthranilic acid], the cell viability in the assay on ES2 was determined as 1.02; with TOV-21G it was 0.995.
The corresponding values for `c1cc(CN2CCCNCCNCCCNCC2)ccc1CN1CCCNCCNCCCNCC1` [AMD3100 octahydrochloride] are 1.4 and 1.38.
The like results for `CNC(=O)c1ccccc1Sc1ccc2c(/C=C/c3ccccn3)n[nH]c2c1` [Axitinib] were, in that order, 0.917 and 0.841.
For `C=CCNC1=C2C[C@@H](C)C[C@H](OC)[C@H](O)[C@@H](C)/C=C(\C)[C@H](OC(N)=O)[C@@H](OC)/C=C\C=C(/C)C(=O)NC(=CC1=O)C2=O`, the cell viability in the assay with ES2 worked out at 0.541; with TOV-21G, 0.575.
The corresponding values for `CC(C)c1ccc2c(c1)c(SC(C)(C)C)c(CC(C)(C)C(=O)O)n2Cc1ccc(Cl)cc1` are 1.06 and 0.959.
With `Nc1cccc(-c2cc3c(Oc4cccc(O)c4)ncnc3[nH]2)c1`, the cell viability was determined as 0.586 in the assay on ES2 and 1.03 with TOV-21G.
For `CC(C)(C)c1nc2c3cc[nH]c(=O)c3c3cc(F)ccc3c2[nH]1` [JAK Inhibitor I], the cell viability is 0.561 in the assay on ES2 and 0.662 in the assay on TOV-21G.
Turning to `COc1cc2ncnc(Nc3ccc(F)c(Cl)c3)c2cc1OCCCN1CCOCC1` [gefitinib], the cell viability in the assay with ES2 stood at 0.825; with TOV-21G, 0.889.
The like results for `N#C/C(=C\c1ccc(O)c(O)c1)C(=O)NCc1ccccc1` were, in that order, 0.891 ± 0.39 and 1 ± 0.013.
The like results for `Cc1cccc(-c2nn(C(=S)Nc3ccccc3)cc2-c2ccnc3ccccc23)n1` were, in that order, 0.872 and 1.01.
The corresponding values for `COc1c(C=O)c(O)cc2c1C(=O)c1ccccc1C2=O` [Damnacanthal] are 1.05 ± 0.021 and 0.974 ± 0.19.
As to `Cc1ccc2nc(NCCN)c3ncc(C)n3c2c1`, the values for the cell viability with ES2 and in the assay on TOV-21G were 0.489 and 0.375, respectively.
For the compound `C/C=C/C=C\C=C/C(O)C(C)C(CCC(C)C1OC(=O)C=CC1C)OP(=O)(O)O` (stereo not given) [Cytostatin], the cell viability in the assay with ES2 worked out at 0.34; in the assay on TOV-21G, 0.344.
The corresponding values for `CC(ONC(=O)c1cc(C(F)(F)F)cc(C(F)(F)F)c1)C(=O)Nc1ccc(Cl)cc1` (stereo not given) are 1.24 and 1.21.
Take `C[C@]1(c2nc3c(C(N)=O)cccc3[nH]2)CCCN1` [ABT-888 (Veliparib)]: the values for the cell viability with ES2 and in the assay on TOV-21G were 0.897 and 0.892, respectively.
The like results for `C[C@H](NC(=O)/C(C#N)=C/c1cccc(Br)n1)c1ccccc1` were, in that order, 0.347 and 0.392.
The corresponding values for `Cc1nc2c(O)cccc2c(=O)[nH]1` are 1.04 and 0.856.
In the case of `NC(=O)NO` [Hydroxyurea], the cell viability in the assay with ES2 worked out at 1.21; in the assay on TOV-21G it was 0.811.
Turning to `O=C(CCCCCCC(=O)Nc1ccccc1)NO` [vorinostat], the cell viability worked out at 0.38 in the assay with ES2 and 0.388 with TOV-21G.
The like results for `CNC(=N)NCCC[C@H](N)C(=O)O` were, in that order, 0.909 and 0.974.
Regarding `COc1cccc(-c2cc(=O)c3ccccc3o2)c1N`, the cell viability was 0.798 and 0.451 in the assay on ES2; 0.852 and 0.84 in the assay with TOV-21G.
On to `NC(=O)c1ccc(I)c([N+](=O)[O-])c1` [BSI-201 (Iniparib)], for which the cell viability was 0.778 in the assay with ES2 and 1.29 in the assay on TOV-21G.
The corresponding values for `O=[N+]([O-])c1ccc(-c2nc(-c3ccc(F)cc3)c(-c3ccncc3)[nH]2)cc1` are 0.835 and 0.976.
In the case of `Oc1c2ccccc2c2c3c(cccc13)N=N2`, the values for the cell viability in the assay on ES2 and in the assay on TOV-21G were 0.721 ± 0.32 and 0.65 ± 0.023, respectively.
`CCCCCCCC(=O)OCCOC(=O)CCCCCCC` [Dioctanoylglycol]: the cell viability in the assay on ES2 worked out at 1.3; with TOV-21G it was 0.996.
With `CC(C)n1nc(-c2cc3cc(O)ccc3[nH]2)c2c(N)ncnc21` [Torkinib], the cell viability with ES2 was 0.417; in the assay on TOV-21G, 0.38.
The like results for `O=C(CCCCCN1C(=O)c2cccc3cccc(c23)C1=O)NO` [Scriptaid] were, in that order, 0.311 and 0.367.
The like results for `O=C1CCC(N2C(=O)c3ccccc3C2=O)C(=O)N1` (stereo not given) [thalidomide] were, in that order, 0.958 and 0.989.
The like results for `COc1ccc(Cl)cc1C(=O)NCCc1ccc(S(=O)(=O)NC(=O)NC2CCCCC2)cc1` [Glibenclamide] were, in that order, 0.829 and 0.958.
As to `CS(=O)(=O)Nc1ccc([N+](=O)[O-])cc1OC1CCCCC1`, the cell viability with ES2 is 0.933; in the assay on TOV-21G it was 1.02.
On to `NS(=O)(=O)c1ccc(Nc2nc(OCC3CCCCC3)c3[nH]cnc3n2)cc1`, for which the cell viability was 0.699 in the assay with ES2 and 0.784 with TOV-21G.
As for `CNC(=O)c1ccc(N2C(=S)N(c3ccc(C#N)c(C(F)(F)F)c3)C(=O)C2(C)C)cc1F`, the cell viability in the assay with ES2 turned out to be 1.14; in the assay on TOV-21G, 1.18.
The corresponding values for `C=CCc1cccc(/C=N/NC(=O)CN2CCN(Cc3ccccc3)CC2)c1O` are 0.787 and 0.821.
The like results for `CC[C@]1(O)C[C@@H]2CN(CCc3c([nH]c4ccccc34)[C@@](C(=O)OC)(c3cc4c(cc3OC)N(C)[C@H]3[C@@](O)(C(=O)OC)[C@H](OC(C)=O)[C@]5(CC)C=CCN6CC[C@]43[C@@H]65)C2)C1` [Vinblastine sulfate] were, in that order, 0.52 and 0.427.
With `CC(=O)N[C@@H](CS)C(=O)O` [N-Acetyl-L-cysteine], the cell viability in the assay with ES2 worked out at 1.04; in the assay on TOV-21G, 0.965.
The corresponding values for `C[n+]1cc2c3c(ccc2c2ccc4cc5c(cc4c21)OCO5)OCO3` [Sanguinarine] are 0.385 and 0.253.
The like results for `NC(=O)c1ccccc1` [Benzamide] were, in that order, 0.902 and 0.989.
With `CC(C)[C@H](CO)Nc1nc(Nc2cccc(Cl)c2)c2ncn(C(C)C)c2n1` [Purvalanol A], the figures for the cell viability in the assay on ES2 and in the assay with TOV-21G were 0.815 and 0.652, respectively.
With `CC(C)[C@H](CO)Nc1nc(Nc2cccc(Cl)c2)c2ncn(C(C)C)c2n1` [purvalanol A], the figures for the cell viability in the assay on ES2 and in the assay on TOV-21G were 0.657 and 0.607, respectively.
The like results for `COc1ccc(CCN(C)CCCC(C#N)(c2ccc(OC)c(OC)c2)C(C)C)cc1OC` (stereo not given) [Verapamil] were, in that order, 0.953 and 1.12.
The corresponding values for `NC(=O)c1ccc2nc(-c3ccc(Oc4ccc(Cl)cc4)cc3)[nH]c2c1` [Chk2 inhibitor II] are 1.23 and 1.1.
In the case of `CS(=O)(=O)CCNCc1ccc(-c2ccc3ncnc(Nc4ccc(OCc5cccc(F)c5)c(Cl)c4)c3c2)o1` [lapatinib], the figures for the cell viability in the assay with ES2 and with TOV-21G were 0.482 and 4.68, respectively.
The corresponding values for `CO[C@@]12[C@H](COC(N)=O)C3=C(C(=O)C(C)=C(N)C3=O)N1C[C@@H]1N[C@@H]12` [Mitomycin C] are 0.35 and 0.213.
The like results for `Cc1nc(Nc2ncc(C(=O)Nc3c(C)cccc3Cl)s2)cc(N2CCN(CCO)CC2)n1` [dasatinib] were, in that order, 0.608 and 0.815.
With `O=C([O-])c1ccccc1O.[Na+]` [Sodium salicylate], the cell viability in the assay on ES2 amounted to 0.785; with TOV-21G, 1.27.
The like results for `COc1nccc(-c2c(-c3ccc(F)cc3)ncn2C2CCC(O)CC2)n1` (stereo not given) were, in that order, 1.14 and 1.06.
For the compound `Cc1cc(Nc2cc(N3CCN(C)CC3)nc(/C=C/c3ccccc3)n2)n[nH]1`, the values for the cell viability with ES2 and with TOV-21G were 0.534 and 0.289, respectively.
The corresponding values for `CC(=O)N[C@@H](CSC(=O)[C@]1([C@@H](O)C(C)C)NC(=O)[C@H](C)[C@@H]1O)C(=O)O` [Lactacystin] are 0.637 and 0.482.
The corresponding values for `C[C@@H]1C[C@H]2O[C@@H]2/C=C\C=C\C(=O)Cc2c(Cl)c(O)cc(O)c2C(=O)O1` [Radicicol] are 0.533 and 0.37.
The like results for `COc1cc2nccc(Oc3ccc(NC(=S)NC(=O)c4ccccc4C)cc3)c2cc1OC` [PDGF receptor tyrosine kinase inhibitor V] were, in that order, 0.874 and 0.525.
For `O=C1Nc2ccc(I)cc2/C1=C\c1cc(Br)c(O)c(Br)c1` [RAF1 kinase inhibitor I], the results for the cell viability in the assay with ES2 and with TOV-21G were 1.1 and 1.03, respectively.
The like results for `Cc1ccc(NC(=O)c2cccc(N(C)C)c2)cc1NC(=O)c1ccc(O)cc1` were, in that order, 0.951 and 0.888.
The like results for `O=C(Nc1cccc(Nc2nccc(Nc3cccc(C(F)(F)F)c3)n2)c1)C1CC1` [Aurora kinase inhibitor III] were, in that order, 0.94 and 0.573.
The corresponding values for `COc1cc2/c(=N/c3ccc(Br)cc3F)nc[nH]c2cc1OCC1CCN(C)CC1` [Vandetanib] are 0.577 and 0.436.
Take `O=C(Nc1ccc([N+](=O)[O-])cc1O)Nc1ccccc1Br`: the cell viability in the assay on ES2 stood at 0.469; in the assay on TOV-21G, 0.605.
The like results for `CCN(CC)CCNC(=O)c1c(C)[nH]c(/C=C2\C(=O)Nc3ccc(F)cc32)c1C` [sunitinib malate] were, in that order, 0.439 and 0.555.
